A selection: hits, their analogues and other compounds. The true share with any hit is near 4.2%.
CCHF vOTU inh: blocks the CCHF virus ovarian tumor domain protease. hit rate 0.55% among 370,000. inhibition, % at 11.5 µM. CCHFV vOTU protease, Pep-AMC fluorescence. AID 651958
Mtb betalactam: beta-lactam sensitization of Mtb H37Rv; AID 434955; M. tuberculosis H37Rv growth with meropenem, percent inhibition; inhibition, % at 25 µM; hit rate 0.27% among 330,000; call rule not given here;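 also: growth measured after seven days incubation then overnight dye step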
RecA splice inh: blocks M. tuberculosis RecA intein splicing | P9WHJ3 | cell-free RecA intein splicing, fluorescence | inhibition, % (test concentration not listed) | hit rate 0.75% among 290,000; in the data active = inhibition above about 30%
FBA Mtb inh: inhibitors of M. tuberculosis fructose-bisphosphate aldolase. purified M. tuberculosis FBA, fluorescence read-out. inhibition, % at 1 µM. hit rate 2.3% among 360,000. P9WQA3; in the data active = inhibition above about 27%
Target sequence (P9WQA3 whole entry, looked up): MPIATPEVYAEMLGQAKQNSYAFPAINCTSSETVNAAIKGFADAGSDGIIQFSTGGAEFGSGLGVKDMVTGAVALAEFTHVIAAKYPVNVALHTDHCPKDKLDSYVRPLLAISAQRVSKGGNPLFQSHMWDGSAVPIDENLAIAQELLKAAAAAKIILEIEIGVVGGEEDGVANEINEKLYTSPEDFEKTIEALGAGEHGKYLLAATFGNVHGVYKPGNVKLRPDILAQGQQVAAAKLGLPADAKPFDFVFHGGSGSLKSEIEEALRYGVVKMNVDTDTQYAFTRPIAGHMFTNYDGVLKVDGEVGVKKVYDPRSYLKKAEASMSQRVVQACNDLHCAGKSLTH
GDH-TPI inh: inhibits GDH-TPI coupling enzymes, artifact for Mtb FBA screen; GDH-TPI coupled enzyme counterscreen, NADH absorbance; inhibition, % at 4.8 µM; hit rate 1.2% among 360,000; AID 588335
Numbers stand for hits; . = inactive; ? = inconclusive; / = no result shown; + = active, no number. Rule as the data show it, unless noted: active = inhibition above about 30%; inactive = the rest.

SMILES | CCHF vOTU inh | Mtb betalactam | RecA splice inh | FBA Mtb inh | GDH-TPI inh
Cc1c(O)ccc2c(=O)c(-c3nncn3-c3ccccc3)coc12 | . | . | . | . | .
COc1ccc2c(c1)/C(=C/c1cc(OC)c(OC)c(OC)c1)C(=O)N2 | . | / | / | . | .
CCOc1ccc(-c2c(C(=O)N/N=C/c3ccco3)nnn2-c2nonc2N)cc1 | . | . | . | . | 42.7
Nc1[nH]c(C(=O)c2ccccc2)c(-c2ccc3ccccc3c2)c1C(=O)NCc1ccc(-c2ccccc2)cc1 | . | / | / | / | /
N#C/C(=C\c1cc2c(cc1Br)OCO2)c1ccc(C(=O)O)cc1 | . | . | . | . | 31
COC(=O)C[C@H]1CC[C@@H]2[C@H](COc3ccc(NS(C)(=O)=O)cc3C(=O)N2C)O1 | . | / | / | / | /
O=C(NCc1ccccn1)c1cc(-c2ccc(Br)cc2)nc2ccccc12 | . | . | . | . | .
Brc1ccccc1Cn1c(-c2cncs2)nc2ccccc21 | . | . | . | . | .
Cc1ccnc(NC(=O)/C=C/c2cccs2)c1 | . | . | . | . | 31
O=C(N/N=C/c1ccc([N+](=O)[O-])o1)c1cc2ccccc2o1 | . | . | . | . | 37.4
c1ccc(CCn2nnc(-c3ccc(N4CCOCC4)cc3)n2)cc1 | . | / | / | / | /
Cc1cc2c(nc1C)CCCN2Cc1ccc(Br)cc1 | . | / | / | / | /
O=C(O)c1ccc(N/N=C/c2ccc(OC(=O)c3cccc(Cl)c3)cc2)cc1 | . | . | . | . | 31
NC(=O)c1ccc(Oc2ncc(C(F)(F)F)cc2Cl)cc1 | . | . | . | . | .
Cn1c(C(=O)NCC2CCCO2)cc2c(=O)n3ccccc3nc21 (configuration not stated) | . | . | . | + | .
COc1ccc2cc(C3=CC(=O)CCC3)ccc2c1 | . | / | / | . | 31
CCC1CCCCN1S(=O)(=O)c1ccc(C(=O)Nc2nnc(-c3cccs3)o2)cc1 (configuration not stated) | / | . | / | . | 67.6
Cc1ccccc1-c1nc2ccccc2[nH]1 | . | . | . | . | .
CN(CC(=O)OCC(=O)NC(=O)c1cccn1C)S(=O)(=O)c1ccc(Cl)cc1 | . | . | . | 193 | .
Cc1ccc(NC(=S)NNC(=O)CSc2nc3ccccc3c(=O)n2-c2ccc(Cl)cc2)cc1 | . | / | / | / | /
CCOC(=O)COc1ccc2c3c(c(=O)oc2c1C)CCC3 | . | . | . | . | .
Cc1cccc(NC(=O)CNC(=O)COC(=O)c2ccc(C(C)(C)C)cc2)c1C | . | . | / | . | .
CCOC(=O)Cc1[nH]nc2c1C(c1ccsc1)C(C#N)=C(N)O2 (configuration not stated) | . | . | 57.3 | . | .
CN(C)S(=O)(=O)c1ccc(C(=O)Nc2nnc(SCC(=O)NCC3CCCO3)s2)cc1 (configuration not stated) | . | . | . | . | 35
Cc1cc(=O)oc2cc(OCCCN3C(=O)c4ccccc4C3=O)ccc12 | . | . | . | . | .
SMILES | CCHF vOTU inh | Mtb betalactam | RecA splice inh | FBA Mtb inh | GDH-TPI inh
COCCn1c(=O)[nH]c(=O)c2c(C(F)(F)F)cc(-c3cccs3)nc21 | . | . | . | + | .
O=C(CN1CCCC1)NCC(=O)Nc1ccc(F)cc1 | . | . | . | + | .
CCCNC(=O)C1(C)CCN1C(=O)Cc1ccc(C(C)(C)C)cc1 (configuration not stated) | . | / | / | . | .
COC(=O)c1cc2c(c3c4cc(C)ccc4n(S(=O)(=O)c4ccc(OC)cc4)c13)C(=O)N(C)C2 | . | / | / | / | /
O=C(CSc1nnc(-c2cccs2)n1Cc1ccco1)Nc1ccc(Oc2ccccc2)cc1 | . | / | / | / | /
COc1cc(/C=N/Nc2ccc(C(=O)O)cc2)ccc1O | . | . | . | . | 33
CCCCn1c(=NC(=O)c2ccco2)c(C(=O)OCC)cc2c(=O)n3ccccc3nc21 | . | . | . | 197 | .
COc1ccc(Cn2c(C)cc(O)cc2=O)cc1 | . | / | / | / | /
CCn1c(O)c(N=Nc2cccc(S(=O)(=O)N3CCOCC3)c2)c(=O)n(CC)c1=S | . | . | 59 | . | .
CCc1cc(=O)oc2c(C)c(O[C@@H]3O[C@H](CO)[C@@H](O)[C@H](O)[C@H]3O)ccc12 | . | ? | . | . | .
CCCc1cc(=O)oc2c3c(cc(OCC(=O)NCCN4CCOCC4)c12)OC(C)(C)CC3 | . | . | / | 180.2 | .
CCOC(=O)N1CCN(C(=O)c2cc(-c3ccncc3)nc3ccccc23)CC1 | . | . | . | . | .
N#Cc1c(SCC(=O)Nc2ccc(Cl)cc2Cl)sc2c(O)cc(=O)[nH]c12 | . | . | / | . | 33.1
COc1cc(/C=N/NC(=S)Nc2cccc(C(=O)O)c2)ccc1O | . | . | . | . | 32
C=CS(=O)(=O)N(Cc1ccc(C)cc1)[C@@H](CO)C(=O)OC | . | / | / | / | /
NC1=NN=C(N2N=C(c3ccccc3)CC2(O)C(F)(F)F)n2ncnc2C1 (configuration not stated) | . | . | / | . | .
O=C(CC1CCCC1)N1CC[C@H]2[C@H](CCCN2Cc2cc(F)cc(F)c2)C1 | . | / | / | / | /
O=S(=O)(CCSc1ccccn1)c1nc2ccccc2s1 | . | . | 39.6 | . | .
CCN(CC)CCCNc1oc(/C=C/c2ccccc2)nc1C#N | . | . | . | + | .
COC(=O)c1ccccc1NC(=O)C1CCCC1 | . | . | . | . | .
Cc1ccc(C(=O)N/C(=C\c2ccc(F)cc2)C(=O)NCc2ccncc2)cc1 | / | . | . | . | .
c1ccc2[nH]c3cc4ncnc4cc3nc2c1 | . | . | 60.0 | . | .
COc1ccc(/C=N/NC(=O)C2C3CCCCC32C)cc1OC (configuration not stated) | . | . | . | . | .
O=C(CCc1ccccc1)N[C@H]1[C@H](O)CCC[C@]12C(=O)N(Cc1ccccc1)c1ccccc12 | . | / | / | / | /
C[C@@H]1NC(=O)[C@H]2C[C@@]3(c4ccccc4)c4ccccc4N[C@H]3N2C1=O | . | / | / | / | /
CCOC(=O)N1CCN(C(=O)C[C@H]2C[C@@]3(C(=O)OC)C(=C[C@H](COCc4ccccc4)O[C@@H]3C)N(CCc3ccc(OC)c(OC)c3)C2=O)CC1 | . | / | / | / | /
O=[N+]([O-])c1cccc(-c2ccc(/C=N/NC(=S)Nc3ccccc3)o2)c1 | . | . | . | . | 34.0
O=c1[nH]ncc(N/N=C\c2cccnc2)c1Cl | . | . | . | . | 42.6
CC(=O)c1ccc(-c2ccc(C(=O)N3CCC(C(N)=O)CC3)o2)cc1 | . | . | . | 117.9 | .

Screening data: PubChem BioAssay, several laboratories
